{"source": "PubChem BioAssay (NCATS)", "note": "Results filed as inconclusive are left out. A number with no mark means an inactive call. The source made the active and inactive calls. Calls follow the shape of the dose curve; as a rule, active = well fitted inhibition curve with a large enough effect; inconclusive = small, poorly fitted or top-dose-only effect; inactive = flat fitted curve, though single readings scatter. % is scaled to controls: 0 for no effect and ±100 for the full control effect; potency is read from the fitted curve at half-maximal effect."}
{"experiment": "P-glycoprotein substrates identified in KB-8-5-11 adenocarcinoma cell line, qHTS therapeutic library screen (AID 1346987); also: nearly all actives have a fitted effect of over 65% in size", "details": "KB-8-5-11 (P-gp overexpressing) viability, CellTiter-Glo, 72 h; series mostly up to 44.5 µM; activity change, negative = cytotoxicity: at the top concentration", "outline": "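Human cervical adenocarcinoma KB-8-5-11 cells, selected in colchicine to over-express P-gp and assayed without it, were exposed for 72 h to titrated compounds. An ATP-based luminescent viability signal gave AC50.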"}
{"compound": "Cc1cc(C(=O)Nc2cc(Oc3ccc4nc(NC(=O)C5CC5)cn4n3)ccc2C)n(C)n1", "Potency": "9.2 µM (active)"}
{"compound": "CNC[C@@H]1CC[C@@H](N)[C@@H](O[C@H]2[C@H](O)[C@@H](O[C@H]3OC[C@](C)(O)[C@H](NC)[C@H]3O)[C@H](N)C[C@@H]2N)O1", "activity change, negative = cytotoxicity": "1.56%"}
{"compound": "Cc1cc(-c2ncc(-c3cccnc3)cc2/C=C/c2ccccc2)cnc1-c1cccnc1", "Potency": "10.3 µM (active)"}
{"compound": "CS(=O)(=O)Nc1cc2occ(NC=O)c(=O)c2cc1Oc1ccccc1", "activity change, negative = cytotoxicity": "-16.6%"}
{"compound": "CN(C)CC1CCn2c(c(C3=C(c4cn(C)c5ccccc45)C(=O)NC3=O)c3ccccc32)C1", "note": "(stereo unspecified)", "Potency": "16.4 µM (active)"}
{"compound": "O=C1C(Cc2ccc(O)cc2)N2C(=O)CCN(C(=O)NCc3ccccc3)C2CN1Cc1cccc2ccccc12", "note": "(stereo unspecified)", "activity change, negative = cytotoxicity": "3.1%"}
{"compound": "Cn1ncc(Cl)c1-c1cc(C(=O)NC(CN)Cc2ccc(F)c(F)c2)oc1Cl", "note": "(stereo unspecified)", "Potency": "14.6 µM (active)"}
{"compound": "N#Cc1cc(CN2CCC(Nc3ncnc4sc(Cl)cc34)CC2)ccc1F", "Potency": "9.2 µM (active)"}
{"compound": "Fc1ccc(-c2nc(-c3c(F)cccc3F)[nH]c2-c2ccncc2)cc1", "activity change, negative = cytotoxicity": "-2.52%"}
{"compound": "CCn1c2ccccc2c2cc(Nc3ccnc(NCCCN4CCOCC4)n3)ccc21", "Potency": "20.6 µM (active)"}
{"compound": "OC1C=C2C3CN(Cc4cc5c(cc43)OCO5)C2CC1O", "note": "(stereo unspecified)", "Potency": "13 µM (active)"}
{"compound": "C=C[C@@]1(C)CCC2C(=CCC3[C@]2(C)CCC[C@@]3(C)C(=O)O)C1", "note": "(stereo partly specified)", "activity change, negative = cytotoxicity": "-24.6%"}
{"compound": "COc1ccccc1OCCNCC(O)CCOc1cccc2[nH]c3ccccc3c12", "note": "(stereo unspecified)", "Potency": "18.4 µM (active)"}
{"compound": "C/C=C(/C)C(=O)OC1CC(C)(C)CC2C3=CCC4C5(C)CCC(O[C@@H]6O[C@H](C(=O)O)[C@@H](O)[C@H](O)[C@H]6O[C@@H]6O[C@H](CO)[C@H](O)[C@H](O[C@@H]7OC[C@H](O)[C@H](O)[C@H]7O[C@@H]7O[C@H](CO)[C@@H](O)[C@H](O)[C@H]7O)[C@H]6O)C(C)(C)C5CCC4(C)C3(C)C(O)C(O)C12CO", "note": "(stereo partly specified)", "activity change, negative = cytotoxicity": "-17.3% [at 9.29 µM]"}
{"compound": "CCC(C)(C)OC(=O)N[C@@H](Cc1c[nH]c2ccccc12)C(=O)N[C@@H](CCSC)C(=O)N[C@@H](CC(=O)O)C(=O)N[C@@H](Cc1ccccc1)C(N)=O", "activity change, negative = cytotoxicity": "1.06%"}
{"compound": "CC(=O)OC1CC(C)(C(=O)O)CC2C3=CC(=O)C4C5(C)CCC(OC6OC(C(=O)O)C(O)C(O)C6OC6OC(C(=O)O)C(O)C(O)C6O)C(C)(C)C5CCC4(C)C3(C)CCC12C", "note": "(stereo unspecified)", "activity change, negative = cytotoxicity": "0.92% [at 9.29 µM]"}
{"compound": "CN(C)CCN(Cc1ccccc1)C(=O)c1cc(-c2ccc(F)cc2)n2nc(C(C)(C)C)cc2n1", "Potency": "20.6 µM (active)"}
{"compound": "CC1CCC/C=C/C(=O)c2c(O)cc(O)cc2CC(=O)O1", "note": "(stereo unspecified)", "Potency": "5.8 µM (active)"}
{"compound": "CCCCCCCCCCCCCCCCCC(=O)OCCO", "activity change, negative = cytotoxicity": "-16.9%"}
{"compound": "Nc1ncnc2c1nc(Cl)n2C1OC2COP(=O)(O)OC2C1O", "note": "(stereo unspecified)", "Potency": "1.46 µM (active)"}
{"compound": "COc1ccc(CN2CCN(CCCSc3cc(C(C)(C)C)c(O)c(C(C)(C)C)c3)CC2)c(OC)c1OC", "activity change, negative = cytotoxicity": "-16.1% [at 9.29 µM]"}
{"compound": "COCC(c1ccc(C(F)(F)F)cc1)N1CCN(C2(C)CCN(C(=O)c3c(C)ncnc3C)CC2)CC1C", "note": "(stereo unspecified)", "activity change, negative = cytotoxicity": "-5.48%"}
{"compound": "C[C@H]1CC[C@@]2(OC1)O[C@H]1CC3[C@@H]4CC[C@@H]5C[C@@H](O[C@@H]6O[C@H](CO)[C@@H](O[C@@H]7O[C@@H](C)[C@H](O)[C@@H](O)[C@H]7O)[C@H](O)[C@H]6O[C@@H]6O[C@H](CO)[C@@H](O)[C@H](O)[C@H]6O)CC[C@]5(C)C4CC[C@]3(C)[C@H]1[C@@H]2C", "note": "(stereo partly specified)", "outcome": "inactive [at 9.29 µM]"}
{"compound": "Cc1cc(C)c(-n2cc(C)c3c(Cl)nc(C)nc32)c(C)c1", "activity change, negative = cytotoxicity": "-16%"}
{"compound": "C=C1CCC2C(C)(C(=O)O)CCCC2(C)C1CCC1=CCOC1=O", "note": "(stereo unspecified)", "activity change, negative = cytotoxicity": "9.62%"}
{"compound": "O=c1cc(NCCCN[C@@H]2CCOc3c(Br)cc(Br)cc32)[nH]c2ccsc12", "activity change, negative = cytotoxicity": "-12.4%"}
